High-throughput results: PubChem, Paczesny and Yang Labs, IUPUI and University of Michigan
ST2 inh: blocks human ST2 binding to IL-33. Q01638. AlphaLISA ST2-Fc/biotin-IL-33 interaction, 1 h. inhibition, % for hits at 17 µM. 78,000 tested, 2.3% active. AID 1259354; in the data active = inhibition above about 30%
Target sequence (Q01638 whole entry, looked up): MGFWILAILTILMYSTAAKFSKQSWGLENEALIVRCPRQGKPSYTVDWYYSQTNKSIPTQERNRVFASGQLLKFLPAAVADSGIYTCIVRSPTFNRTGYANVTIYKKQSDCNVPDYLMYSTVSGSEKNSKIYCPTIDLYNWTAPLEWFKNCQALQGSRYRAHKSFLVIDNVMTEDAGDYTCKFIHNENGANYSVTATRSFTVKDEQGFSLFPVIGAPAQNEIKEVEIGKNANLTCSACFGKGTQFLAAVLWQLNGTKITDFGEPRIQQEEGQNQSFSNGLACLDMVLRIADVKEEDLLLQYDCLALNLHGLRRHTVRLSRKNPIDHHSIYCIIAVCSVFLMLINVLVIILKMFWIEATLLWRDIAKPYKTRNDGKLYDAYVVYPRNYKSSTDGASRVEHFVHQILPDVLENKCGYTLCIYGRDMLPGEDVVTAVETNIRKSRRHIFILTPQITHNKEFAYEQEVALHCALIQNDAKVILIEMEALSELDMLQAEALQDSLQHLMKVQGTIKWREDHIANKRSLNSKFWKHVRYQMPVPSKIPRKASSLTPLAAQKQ
The depositor's hits bear a star; i = inactive; ! = not active in a repeat. This excerpt belongs to a sample that is enriched for hits.

SMILES	ST2 inh
COc1ccc(-c2nc(S(=O)(=O)c3ccc(Cl)cc3)c(NCc3ccco3)o2)cc1	i
Cc1cc(NC(=O)CCCn2nc([N+](=O)[O-])cc2C)n(-c2ccccc2)n1	i
COc1ccc(N(CC(=O)Nc2ccc(F)cc2)S(=O)(=O)c2ccccc2)c(OC)c1	i
COc1ccc(Cl)cc1C(=O)Nc1ccc(C)c(-c2nc3ncccc3o2)c1	35.0%*
O=S(=O)(Cc1noc([C@@H]2C[C@@H](O)CN2CC2CC2)n1)c1ccc(F)cc1	i
COc1cc(/C=C2\C(=O)N(c3ccc(Cl)c(C(=O)O)c3)N=C2C)cc(OC)c1OC	56.0%*
COc1ccc(N=C2SCC(=O)N2c2ccc(OC)cc2)cc1	i
Cc1cccc2nc(C(=O)NCCSc3nnnn3C)c(F)n12	i
CCCCN(CC)CCNC(=O)c1cc2cc3ccc(Cl)cc3nc2o1	i
CCOc1ccc(S(=O)(=O)N2CCSC2c2cc(OC)ccc2OC)cc1 (stereo not drawn)	i
COc1ccc2cc3cc(C(=O)Nc4cccnc4)oc3nc2c1	i
COc1ccc2oc(=O)c(NC(=O)c3ccc(Cl)cc3)cc2c1	i
CCc1[nH]c2c(CNC(=O)CCc3csc(N)n3)cc(C)cc2c1C	i
CNc1cc(-c2ccc3ccccc3n2)c2cc[nH]c2n1	52.0%*
COc1ccc(C(CC(=O)NCc2n[nH]c3c2CCC3)c2ccccc2)cc1 (stereo not drawn)	i
CC(C)C(NS(=O)(=O)c1cccs1)C(=O)NC(c1ccccc1)c1ccccc1 (stereo not drawn)	i
COc1ccc(N=Cc2cc3c(cc2O)OC(N)=C(C#N)C3c2cccc(F)c2)cc1 (stereo not drawn)	33.0%*
CC(=O)Nc1ccc(S(=O)(=O)Nc2ccc(C(F)(F)F)cc2[N+](=O)[O-])cc1	i
COCCNC(=O)c1ccc(OC2CCN(C(=O)C3=CCCC3)CC2)c(Cl)c1	i
COc1cc(OC)cc(C(=O)N2CCN=C2SCc2ccccc2Cl)c1	i
O=C(CN1N=NC2C(=O)N(c3ccccc3)C(=O)C21)Nc1ccc(Cl)cc1Cl (stereo not drawn)	i
C=CCNC(=O)c1cnn(-c2ccccc2)c1NC(=O)c1cccc(F)c1	i
Cc1cccc(C)c1NC(=O)c1ccco1	i
O=C(O)c1cccc(S(=O)(=O)Nc2ccc(F)cc2)c1	i
CCNc1nc(N2CCCC2)nc(N2CCC(Cc3ccccc3)CC2)n1	57.0%*
SMILES	ST2 inh
CN1C[C@@H](NC(=O)c2ccc(C(C)(C)C)cc2)C[C@H]1c1nc(-c2ccc3c(c2)OCO3)no1	64.0%*
COc1ccc(OC)c(Nc2cc(C)nc3c(C)c(C)ccc23)c1	37.0%*
CC(C)NC(=O)N1CCN(C(=O)C2CCNCC2)[C@@H](C(=O)N[C@@H](CC2CCCCC2)C(N)=O)C1	i
O=S(=O)(Nc1ccccc1F)c1cccc2nonc12	i
Cc1nc2c(sc3nc4c(cc32)COC(C)(C)C4)c(=O)n1CC(C)C	i
COc1cc(CN2CCN(c3cccc(C)c3C)CC2)cc([N+](=O)[O-])c1O	i
COc1ccc(OC)c(N/C=C(\C#N)c2nc(-c3cc4ccccc4oc3=O)cs2)c1	37.0%*
Cc1cc(S(=O)(=O)N=C2C=CC(=O)c3ccccc32)ccc1Cl	42.0%*
Cc1ccc(-c2noc([C@@H]3C[C@H](NC(=O)Nc4cccc(F)c4)CN3C)n2)cc1	i
CCCNS(=O)(=O)c1ccc2c(c1)NC(=O)CC(=O)N2	i
Cc1cccc(N2CCN(Cc3cc4c(cc3[N+](=O)[O-])OCO4)CC2)c1C	37.0%*
c1cncc(-c2nnc([C@H]3CCN(Cc4ccncc4)C3)o2)c1	i
C=CCNC(=O)c1cc2c(=O)n3cccc(C)c3nc2n(CCCn2ccnc2)c1=N	31.0%*
CCN(CC)C(=O)Cn1c(=O)n(CC2CCC(C(=O)N3CCCC3)CC2)c(=O)c2sccc21 (stereo not drawn)	i
C=CCNC(=O)c1ccc2c(c1)N(Cc1c(F)cccc1Cl)C(=O)CS2	i
COC(=O)[C@@H]1C[C@@H](NC(=O)c2ccc(-c3ccn[nH]3)cc2)CN1C	i
CNC(=O)c1cc2c(cn1)[nH]c1ccccc12	i
Cc1cccc(C)c1Nc1nnc(C(C)(C)C)c(=O)[nH]1	i
O=[N+]([O-])c1ccc(S(=O)(=O)N2CCN(c3ccccn3)CC2)cc1	i
O=[N+]([O-])c1cc(C(F)(F)F)ccc1NCCN=Cc1cc(Cl)ccc1O	i
C=CCNCC(=O)NC12CC3CC(CC(C3)C1)C2	i
CCSc1nc2c([nH]c3ccccc32)c(=O)n1-c1ccccc1	i
Cc1cccn2c(=O)c3cc(C(=O)Nc4ccc(Br)cc4)sc3nc12	i
CCCOCCOC(=O)C1=C(C)NC2=C(C(=O)C(C(=O)OC)C(C)C2)C1c1cccc(F)c1 (stereo not drawn)	i
O=C(O)c1cccc(NS(=O)(=O)c2cccc(C(=O)Nc3ccccc3)c2)c1	i
SMILES	ST2 inh
O=C(Nc1cccc(-c2nc3ccccc3s2)c1)C(F)(F)F	i
O=C(CSc1nc2ccccc2s1)Nc1ccccc1	i
COc1cc(NC(=O)CN2C(=O)CC(c3ccccc3)=Nc3ccccc32)cc(OC)c1	i
Cc1ccc(N2NC(=O)/C(=C/c3ccc(Cl)cc3)C2=O)cc1Cl	i
Cc1ccc(CN2Cc3[nH]cnc3C[C@H]2C(=O)NCc2ccccc2)cc1	i
CC1CCC2C(C1)c1sc(=O)[nH]c1SC2(C)C (stereo not drawn)	i
COc1ccc(CCNc2oc(COc3ccc(Cl)cc3)nc2C#N)cc1	38.0%*
N#C/C(=C\c1cccs1)c1nc(-c2ccc(Cl)c(Cl)c2)cs1	i
N#Cc1ccc(-c2csc(NC(=O)c3c(F)cccc3F)n2)cc1	i
Cc1ccc([N+](=O)[O-])cc1N1C(=O)/C(=C\c2ccccc2)N=C1c1ccccc1	40.0%*
COc1cccc(C2C(N3C(=O)c4ccccc4C3=O)C(=O)N2c2ccc(C)c(F)c2)c1 (stereo not drawn)	i
Cc1[nH]n(-c2ccc([N+](=O)[O-])cc2)c(=O)c1C=NCC(O)c1ccccc1 (stereo not drawn)	i
CN1CCN(C(=O)CN2C(=O)S/C(=C\c3ccc(Cl)cc3)C2=O)CC1	i
NS(=O)(=O)c1ccc(CCNC(=O)c2cc(-c3ccc(Cl)s3)nc3ccccc23)cc1	i
Fc1cccc(-c2nnc3n2N=C(c2ccc(Cl)s2)CS3)c1	30.0%*
COc1ccccc1-n1cc(C(=O)NCC(=O)N2CCCCCC2)c2ccccc2c1=O	i
COc1ccc2cc3cc(C(=O)NCC4CCCO4)oc3nc2c1 (stereo not drawn)	i
Cc1cc(C)cc(Oc2ncnc(N)c2[N+](=O)[O-])c1	i
N#Cc1c(N)nc2c(c1-c1cccs1)CCCCC2	i
CCN(CC)c1ccc(CN2CCN(C)CC2)cc1	56.0%*
Cc1cc(C)c(Cc2c(C)nc3c(C(=O)NCc4cccs4)cnn3c2C)c(C)c1	i
c1cnc(-c2cc(NCc3cccnc3)nc3[nH]ccc23)nc1	35.0%*
Cc1ccccc1C1=N/C(=C\c2cccc(F)c2)C(=O)O1	i
CCOc1ccc(OCC)c(NC(C)=O)c1	i
CC(O)c1nc2ccccc2n1CCCOc1ccccc1 (stereo not drawn)	i
O=C(NC(C(=O)OCc1cnc(-c2ccccc2)o1)c1ccccc1)c1ccccc1 (stereo not drawn)	i
O=C(CN1CCN(Cc2cccc(Cl)c2)C1=O)NCCN1CCOCC1	i
Cc1ccc(S(=O)(=O)Cc2noc([C@@H]3C[C@@H](O)CN3Cc3ccc(S(C)(=O)=O)cc3)n2)cc1	i
